Measured values reported in the supplement of paper PMC10849652.
Of roughly 8,800 targets only a part is listed; those with a hit were picked by preference. About 0.5% of all pairs of compound and target were hits. A number with no mark means an inactive call.

Assays:
Assay in all cases: log2 fold change, soluble protein after heating vs DMSO (PISA); higher = thermal stabilisation; K562 lysate, 10 uM; active = over 0.2 and 3.5 SD of the protein, either way, in both replicates (recomputed)
lapatinib = compound: CS(=O)(=O)CCNCc1ccc(-c2ccc3ncnc(Nc4ccc(OCc5cccc(F)c5)c(Cl)c4)c3c2)o1 [lapatinib]
Procedure, shortened: (§1)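 K562 pellets were dounce-homogenised in PBS pH 7.4 with 1 mM MgCl2, and the crude extract at 1 mg/mL protein was treated with 10 μM compound for 30 min. Aliquots were heated for 3 min across 48°C-58°C, pooled, and brought to 0.5% NP-40 at 4°C; soluble protein was the supernatant after 21,000xg for 90 min. Soluble protein was quantified by TMTpro 16plex LC-MS/MS with channel sums equalised, and reported as log2 fold change in thermal stability against DMSO controls, with values from duplicates.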

pictilisib = compound: CS(=O)(=O)N1CCN(Cc2cc3nc(-c4cccc5[nH]ncc45)nc(N4CCOCC4)c3s2)CC1 [pictilisib]
Procedure, shortened: as §1

crizotinib = compound: C[C@@H](Oc1cc(-c2cnn(C3CCNCC3)c2)cnc1N)c1c(Cl)ccc(F)c1Cl [crizotinib]
Procedure, shortened: as §1

[1] = compound: C[C@H](C1=CC=C(C=C1)C(=O)NC2=C3C=CNC3=NC=C2)N
Procedure, shortened: as §1

duvelisib = compound: C[C@H](Nc1ncnc2nc[nH]c12)c1cc2cccc(Cl)c2c(=O)n1-c1ccccc1 [duvelisib]
Procedure, shortened: as §1

gandotinib = compound: Cc1cc(Nc2cc(CN3CCOCC3)c3nc(C)c(Cc4ccc(Cl)cc4F)n3n2)n[nH]1 [gandotinib]
Procedure, shortened: as §1

tozasertib = compound: Cc1cc(Nc2cc(N3CCN(C)CC3)nc(Sc3ccc(NC(=O)C4CC4)cc3)n2)n[nH]1 [tozasertib]
Procedure, shortened: as §1

doramapimod = compound: Cc1ccc(-n2nc(C(C)(C)C)cc2NC(=O)Nc2ccc(OCCN3CCOCC3)c3ccccc23)cc1 [doramapimod]
Procedure, shortened: as §1

bafetinib = compound: Cc1ccc(NC(=O)c2ccc(CN3CC[C@H](N(C)C)C3)c(C(F)(F)F)c2)cc1Nc1nccc(-c2cncnc2)n1 [bafetinib]
Procedure, shortened: as §1

[2] = compound: Cc1cccc(CC(=O)N2CCc3c2ccc(-c2cn(C)c4ncnc(N)c24)c3F)n1
Procedure, shortened: as §1

UniProt O00748, sequence (O00748 whole entry, looked up): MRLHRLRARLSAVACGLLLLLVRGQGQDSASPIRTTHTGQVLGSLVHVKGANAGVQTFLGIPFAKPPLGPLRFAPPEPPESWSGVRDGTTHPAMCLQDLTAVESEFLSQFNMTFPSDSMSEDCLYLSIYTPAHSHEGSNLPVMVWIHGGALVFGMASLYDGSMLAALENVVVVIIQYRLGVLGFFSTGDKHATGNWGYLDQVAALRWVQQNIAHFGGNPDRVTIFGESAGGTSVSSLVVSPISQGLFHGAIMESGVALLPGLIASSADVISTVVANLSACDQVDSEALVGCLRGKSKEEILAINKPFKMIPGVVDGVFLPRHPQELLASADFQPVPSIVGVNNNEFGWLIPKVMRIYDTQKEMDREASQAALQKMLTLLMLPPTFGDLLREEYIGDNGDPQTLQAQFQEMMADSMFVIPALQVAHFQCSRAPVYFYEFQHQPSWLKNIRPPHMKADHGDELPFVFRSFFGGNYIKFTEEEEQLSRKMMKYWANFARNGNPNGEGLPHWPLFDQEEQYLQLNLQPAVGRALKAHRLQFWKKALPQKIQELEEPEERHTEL
UniProt Q96JB5, sequence (Q96JB5 whole entry, looked up): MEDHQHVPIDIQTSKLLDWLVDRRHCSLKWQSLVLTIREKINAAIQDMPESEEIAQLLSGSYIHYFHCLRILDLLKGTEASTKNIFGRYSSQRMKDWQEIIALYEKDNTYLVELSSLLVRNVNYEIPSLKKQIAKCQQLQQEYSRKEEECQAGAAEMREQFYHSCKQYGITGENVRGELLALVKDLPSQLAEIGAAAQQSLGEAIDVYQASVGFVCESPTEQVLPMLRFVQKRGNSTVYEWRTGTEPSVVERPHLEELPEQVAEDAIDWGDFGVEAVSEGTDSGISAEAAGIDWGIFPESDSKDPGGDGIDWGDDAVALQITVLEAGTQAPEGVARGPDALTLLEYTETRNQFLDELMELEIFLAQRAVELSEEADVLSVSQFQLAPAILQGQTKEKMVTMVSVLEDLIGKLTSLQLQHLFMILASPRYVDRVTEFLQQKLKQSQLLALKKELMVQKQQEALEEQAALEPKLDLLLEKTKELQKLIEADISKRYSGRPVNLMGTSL
UniProt Q00535, sequence (Q00535 whole entry, looked up): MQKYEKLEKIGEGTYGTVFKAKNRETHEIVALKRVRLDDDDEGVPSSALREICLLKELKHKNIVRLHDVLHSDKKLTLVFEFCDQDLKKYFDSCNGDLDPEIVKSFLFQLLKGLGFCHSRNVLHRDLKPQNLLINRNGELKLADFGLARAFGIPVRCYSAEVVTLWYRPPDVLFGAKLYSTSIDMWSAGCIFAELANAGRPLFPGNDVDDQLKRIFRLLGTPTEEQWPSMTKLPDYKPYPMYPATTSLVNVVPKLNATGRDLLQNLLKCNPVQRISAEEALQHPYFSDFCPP
UniProt Q5BKX5, sequence (Q5BKX5 whole entry, looked up): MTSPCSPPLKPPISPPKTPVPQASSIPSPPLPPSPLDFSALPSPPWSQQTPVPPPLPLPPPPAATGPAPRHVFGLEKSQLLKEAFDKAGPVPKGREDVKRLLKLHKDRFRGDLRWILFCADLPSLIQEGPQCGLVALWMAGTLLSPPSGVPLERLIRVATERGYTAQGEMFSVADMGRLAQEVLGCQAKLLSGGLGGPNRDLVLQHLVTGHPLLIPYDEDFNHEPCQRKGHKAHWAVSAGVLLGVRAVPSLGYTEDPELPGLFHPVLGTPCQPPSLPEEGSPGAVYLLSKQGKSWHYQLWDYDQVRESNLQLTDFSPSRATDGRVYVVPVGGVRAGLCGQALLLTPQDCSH
UniProt Q9BYV8, sequence (Q9BYV8 whole entry, looked up): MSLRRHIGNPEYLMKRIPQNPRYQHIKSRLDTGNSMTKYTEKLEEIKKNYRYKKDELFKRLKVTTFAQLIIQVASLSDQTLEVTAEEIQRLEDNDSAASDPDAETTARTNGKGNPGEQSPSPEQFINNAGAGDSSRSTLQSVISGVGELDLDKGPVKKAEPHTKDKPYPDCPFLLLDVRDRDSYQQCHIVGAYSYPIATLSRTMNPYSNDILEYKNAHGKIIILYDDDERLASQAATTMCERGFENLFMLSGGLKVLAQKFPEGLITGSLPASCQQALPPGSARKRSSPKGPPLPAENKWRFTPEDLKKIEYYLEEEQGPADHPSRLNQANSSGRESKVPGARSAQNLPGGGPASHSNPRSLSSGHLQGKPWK
UniProt Q15059, sequence (Q15059 whole entry, looked up): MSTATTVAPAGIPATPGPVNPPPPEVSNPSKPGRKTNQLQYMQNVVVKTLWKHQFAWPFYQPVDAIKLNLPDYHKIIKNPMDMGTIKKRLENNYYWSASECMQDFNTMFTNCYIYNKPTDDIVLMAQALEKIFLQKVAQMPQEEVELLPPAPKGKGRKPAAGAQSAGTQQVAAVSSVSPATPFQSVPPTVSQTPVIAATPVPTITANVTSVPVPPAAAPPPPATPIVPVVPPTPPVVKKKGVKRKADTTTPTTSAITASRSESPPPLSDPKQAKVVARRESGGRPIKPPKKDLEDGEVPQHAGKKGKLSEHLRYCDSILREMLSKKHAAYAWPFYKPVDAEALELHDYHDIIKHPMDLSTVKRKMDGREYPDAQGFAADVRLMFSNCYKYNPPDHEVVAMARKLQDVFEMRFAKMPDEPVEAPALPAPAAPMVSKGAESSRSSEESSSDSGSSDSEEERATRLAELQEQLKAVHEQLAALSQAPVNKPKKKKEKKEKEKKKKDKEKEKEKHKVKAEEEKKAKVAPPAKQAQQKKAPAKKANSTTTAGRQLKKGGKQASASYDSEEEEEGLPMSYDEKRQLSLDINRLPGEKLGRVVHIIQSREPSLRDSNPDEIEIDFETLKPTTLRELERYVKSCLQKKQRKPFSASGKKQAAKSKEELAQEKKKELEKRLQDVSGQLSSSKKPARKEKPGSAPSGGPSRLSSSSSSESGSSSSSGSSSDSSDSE
UniProt O75143, sequence (O75143 whole entry, looked up): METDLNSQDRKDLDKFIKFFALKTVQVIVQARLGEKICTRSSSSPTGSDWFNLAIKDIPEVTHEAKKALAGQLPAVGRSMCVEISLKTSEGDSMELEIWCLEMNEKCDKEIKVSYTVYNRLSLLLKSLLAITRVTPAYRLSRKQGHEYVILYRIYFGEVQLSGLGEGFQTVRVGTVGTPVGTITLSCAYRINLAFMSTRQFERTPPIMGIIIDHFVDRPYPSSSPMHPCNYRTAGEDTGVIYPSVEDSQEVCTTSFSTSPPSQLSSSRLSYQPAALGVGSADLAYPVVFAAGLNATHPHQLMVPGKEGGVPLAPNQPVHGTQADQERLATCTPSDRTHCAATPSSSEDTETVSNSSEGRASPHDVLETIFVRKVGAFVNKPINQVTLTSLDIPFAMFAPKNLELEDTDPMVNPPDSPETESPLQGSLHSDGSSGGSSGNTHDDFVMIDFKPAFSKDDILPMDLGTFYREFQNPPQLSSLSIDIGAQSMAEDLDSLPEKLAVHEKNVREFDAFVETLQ
UniProt Q96ER9, sequence (Q96ER9 whole entry, looked up): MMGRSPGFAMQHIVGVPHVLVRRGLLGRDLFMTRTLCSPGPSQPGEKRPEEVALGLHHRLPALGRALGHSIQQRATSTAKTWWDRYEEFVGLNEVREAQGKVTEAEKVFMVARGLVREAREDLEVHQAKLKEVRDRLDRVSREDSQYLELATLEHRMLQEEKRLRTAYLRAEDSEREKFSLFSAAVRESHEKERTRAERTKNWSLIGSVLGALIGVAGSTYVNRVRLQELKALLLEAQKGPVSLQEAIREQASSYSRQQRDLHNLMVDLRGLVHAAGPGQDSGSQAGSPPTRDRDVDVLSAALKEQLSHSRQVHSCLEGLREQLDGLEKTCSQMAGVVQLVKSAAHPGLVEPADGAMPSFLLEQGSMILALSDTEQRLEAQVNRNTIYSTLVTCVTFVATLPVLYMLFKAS
UniProt P08962, sequence (P08962 whole entry, looked up): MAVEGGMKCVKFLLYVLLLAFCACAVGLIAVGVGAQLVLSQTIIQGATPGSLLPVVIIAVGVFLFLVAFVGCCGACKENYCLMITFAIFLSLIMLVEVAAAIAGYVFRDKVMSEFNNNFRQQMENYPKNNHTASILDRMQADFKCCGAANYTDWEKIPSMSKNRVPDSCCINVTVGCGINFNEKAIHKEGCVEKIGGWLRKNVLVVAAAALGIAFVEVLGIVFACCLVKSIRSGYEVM
UniProt O00311, sequence (O00311 whole entry, looked up): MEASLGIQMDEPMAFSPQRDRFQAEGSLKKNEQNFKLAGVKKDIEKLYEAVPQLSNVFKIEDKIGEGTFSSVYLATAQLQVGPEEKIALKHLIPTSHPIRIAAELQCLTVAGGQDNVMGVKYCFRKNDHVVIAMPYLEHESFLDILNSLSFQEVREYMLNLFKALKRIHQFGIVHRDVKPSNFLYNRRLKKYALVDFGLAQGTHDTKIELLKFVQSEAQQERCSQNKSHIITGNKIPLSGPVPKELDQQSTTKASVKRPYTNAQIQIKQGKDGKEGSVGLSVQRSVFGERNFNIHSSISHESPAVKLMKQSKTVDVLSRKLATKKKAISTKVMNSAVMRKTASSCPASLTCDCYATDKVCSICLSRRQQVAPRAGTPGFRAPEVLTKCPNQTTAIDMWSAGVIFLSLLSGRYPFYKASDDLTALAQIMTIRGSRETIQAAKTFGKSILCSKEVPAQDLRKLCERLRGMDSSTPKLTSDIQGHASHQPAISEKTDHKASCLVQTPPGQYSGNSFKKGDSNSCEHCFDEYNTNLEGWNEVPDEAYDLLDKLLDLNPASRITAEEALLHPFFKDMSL
UniProt O95067, sequence (O95067 whole entry, looked up): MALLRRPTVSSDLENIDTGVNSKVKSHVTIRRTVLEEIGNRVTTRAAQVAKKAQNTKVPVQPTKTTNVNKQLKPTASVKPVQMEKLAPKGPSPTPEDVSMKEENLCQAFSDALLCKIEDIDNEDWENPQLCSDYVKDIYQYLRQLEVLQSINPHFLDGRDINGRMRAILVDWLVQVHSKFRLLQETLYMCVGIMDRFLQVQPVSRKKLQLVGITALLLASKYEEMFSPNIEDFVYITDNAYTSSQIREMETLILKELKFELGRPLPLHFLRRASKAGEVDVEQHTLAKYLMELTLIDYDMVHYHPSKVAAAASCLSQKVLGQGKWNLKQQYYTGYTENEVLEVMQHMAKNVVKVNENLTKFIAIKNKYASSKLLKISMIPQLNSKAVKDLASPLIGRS

| Target | log2 fold change (lapatinib) | log2 fold change (pictilisib) | log2 fold change (crizotinib) | log2 fold change [1] | log2 fold change (duvelisib) | log2 fold change (gandotinib) | log2 fold change (tozasertib) | log2 fold change (doramapimod) | log2 fold change (bafetinib) | log2 fold change [2] |
| --- | --- | --- | --- | --- | --- | --- | --- | --- | --- | --- |
| CDK5RAP3 isoform 4 (UniProt Q96JB5) | -0.013 | -0.028 | -0.054 | -0.231 (active) | -0.002 | 0.173 | 0.019 | 0.017 | -0.02 | 0.211 |
| CDC7 (UniProt O00311) | 0.112 | -0.067 | -0.024 | -0.335 (active) | -0.007 | 0.047 | -0.01 | 0.06 | 0.009 | 0.087 |
| BAG4 (UniProt O95429) | 0.013 | -0.174 | 0.06 | -0.056 | 0.043 | 0.102 | 0.011 | -0.043 | -0.002 | 0.004 |
| ATG7 (UniProt O95352) | 0.006 | -0.002 | -0.015 | -0.037 | 0 | -0.035 | -0.015 | 0.02 | -0.024 | 0.006 |
| CCDC47 (UniProt Q96A33) | -0.05 | 0.005 | -0.016 | -0.012 | -0.03 | -0.145 | -0.009 | -0.018 | -0.031 | 0.049 |
| CCDC22 (UniProt O60826) | -0.002 | -0.017 | -0.036 | -0.014 | -0.016 | -0.056 | 0.03 | 0.023 | -0.035 | -0.005 |
| CANX (UniProt D6RHJ3) | -0.017 |  |  |  |  |  |  |  |  |  |
| CD63 (UniProt P08962) | 0.006 | -0.256 | 0.036 | -0.415 (active) | 0.025 | 0.209 | 0.013 | 0.077 | -0.08 | 0.074 |
| CES2 isoform 4 (UniProt O00748) | 0.027 | 0.32 | 0.079 | -0.003 | 0.021 | 0.016 | 0 | 0.015 | 0.154 | 0.036 |
| C19orf54 (UniProt Q5BKX5) | -0.003 | -0.089 | -0.019 | -0.011 | -0.076 | -0.046 | -0.008 | -0.036 | -0.01 | 0.027 |
| BCKDK (UniProt O14874) | -0.056 | -0.028 | 0.096 | -0.038 | -0.008 | -0.095 | -0.039 | -0.033 | 0.012 | -0.003 |
| CAMK2G isoform 8 (UniProt Q13555) | -0.013 | -0.008 | -0.177 | -0.053 | -0.083 | 0.085 | -0.037 | -0.049 | 0.001 | -0.07 |
| ATG4B (UniProt Q9Y4P1) | 0.012 | -0.042 | -0.087 | 0.114 | 0.01 | -0.128 | -0.013 | 0.004 | -0.008 | -0.059 |
| C8orf37 (UniProt Q96NL8) | -0.095 | 0.006 | 0.043 | -0.559 (active) | 0.046 | -0.06 | 0.006 | 0.043 | 0.09 | 0.238 |
| BLOC1S6 (UniProt Q9UL45) | -0.018 | -0.037 | 0.062 | 0.048 | 0.021 | 0.031 | -0.11 | -0.011 | 0.033 | -0.066 |
| BSDC1 (UniProt Q9NW68) | 0.088 | -0.055 | 0.012 | -0.052 | 0.016 | 0.312 (active) | -0.005 | 0.098 | -0.012 | 0.019 |

| Target | log2 fold change (lapatinib) | log2 fold change (pictilisib) | log2 fold change (crizotinib) | log2 fold change [1] | log2 fold change (duvelisib) | log2 fold change (gandotinib) | log2 fold change (tozasertib) | log2 fold change (doramapimod) | log2 fold change (bafetinib) | log2 fold change [2] |
| --- | --- | --- | --- | --- | --- | --- | --- | --- | --- | --- |
| ATG13 isoform 2 (UniProt O75143) | 0.018 | 0.014 | -0.022 | -0.271 (active) | 0.016 | 0.172 | 0.05 | 0.049 | -0.123 | 0.137 |
| CHD1L (UniProt Q86WJ1) | -0.037 | -0.045 | -0.115 | -0.011 | 0.013 | -0.062 | 0.052 | 0.128 | -0.055 | 0.038 |
| CARD9 (UniProt Q9H257) | -0.048 | -0.035 | -0.053 | -0.016 | -0.009 | -0.032 | 0.022 | 0.032 | -0.145 | 0.03 |
| BRD3 (UniProt Q15059) | 0.014 | 0.004 | -0.022 | -0.333 (active) | 0.1 | 0.147 | 0.048 | -0.074 | -0.016 | 0.154 |
| CCDC51 (UniProt Q96ER9) | -0.038 | -0.055 | -0.01 | 0.259 (active) | -0.034 | -0.217 (active) | 0.007 | -0.053 | -0.106 | -0.232 |
| CHCHD1 (UniProt Q96BP2) | 0.025 | 0.001 | -0.069 | 1.33 (active) | 0.052 | -0.314 | -0.016 | 0.039 | 0.003 | -0.35 (active) |
| CDS2 (UniProt O95674) | 0.02 | -0.007 | 0.031 | -0.029 | 0.088 | 0.048 | 0.054 | 0.009 | 0.006 | 0.019 |
| ATP2B4 (UniProt P23634) | -0.022 | -0.018 | 0.018 | -0.166 | 0.053 | 0.082 | 0.046 | 0.049 | -0.125 | 0.221 (active) |
| ATG4A (UniProt Q8WYN0) | -0.017 | -0.02 | -0.033 | -0.061 | -0.009 | -0.025 | 0.044 | 0.008 | -0.014 | 0.063 |
| ATR (UniProt Q13535) | -0.036 | 0.408 (active) | -0.1 | -0.158 | 0.032 | 0.117 | 0.044 | 0.068 | -0.033 | 0.161 |
| CCNB2 (UniProt O95067) | -0.048 | -0.091 | -0.018 | -0.016 | 0.032 | -0.108 | 0.023 | 0.009 | -0.035 | 0.068 |
| CDK5 (UniProt Q00535) | -0.094 | 0.095 | -0.031 | -0.024 | 0.03 | 0.451 | 0.014 | 0.423 | -0.008 | -0.023 |
| CEP41 (UniProt Q9BYV8) | -0.017 | 0.039 | 0.062 | 0.047 | -0.013 | 0.003 | 0.086 | 0.044 | -0.067 | 0.007 |
| CHD3 isoform 3 (UniProt Q12873) | -0.022 | -0.02 | 0.009 | 0.014 | -0.022 | -0.013 | -0.002 | 0.028 | -0.047 | 0.033 |
| BNIP1 (UniProt Q12981) | -0.007 | 0.018 | -0.062 | 0.273 | -0.059 | -0.15 | 0.017 | 0.071 | -0.019 | -0.17 |
